Measured values published in PubChem BioAssay (EPA / NIEHS).
Inconclusive results are not listed. Activity calls are given as the source filed them. How the source made its calls, unless noted: active means hit-call score of the fitted dose curve at least 0.9, where 1 is the maximum; inconclusive means response in the unintended direction; inactive means score below 0.9.

Assays:
[1] = TOX21_p53_BLA_p2_viability: Viability Assessment in the Tox21 HCT-116 p53 Agonism Beta-lactamase Assay, Phase 2 (AID 2283591);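 further: compound exposure lasted 16 h at 37 °C; actives lower the ATP signal meaning cytotoxicity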
In short: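 HCT116 p53-bla cells, 4000/well, dosed after 5 h plating (217-fold dilution of DMSO stocks) and incubated 16 h at 37C. Viability taken as cellular ATP by CellTiter-Glo luminescence after 30 min RT; signal loss marks cytotoxicity.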

[2] = biological target: Cellular tumor antigen p53 (Homo sapiens) (UniProt P04637); assay: TOX21_p53_BLA_p2_ratio: Tox21 HCT-116 p53 Agonism Beta-lactamase Assay, Ratio, Phase 2 (AID 2283592)
In short: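 In this cell-based reporter format, HCT116 cells were dosed with chemicals delivered from DMSO by 217-fold dilution and incubated 16 h at 37C. Emission at 460 and 530 nm after 2 h CCF4-AM loading provided the ratio, fitted upward versus DMSO.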

[3] = TOX21_p53_BLA_p3_viability: Viability Assessment in the Tox21 HCT-116 p53 Agonism Beta-lactamase Assay, Phase 3 (AID 2283593);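 further: cells exposed to compound for 16 h before reading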
In short: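 HCT116 cells, 4000/well, dosed 5 h after plating by pin transfer (217-fold dilution from DMSO stock) and incubated 16 h at 37C, 5% CO2. Viability read as ATP luminescence with CellTiter-Glo after 30 min at room temperature.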

[4] = TOX21_p53_BLA_p4_viability: Viability Assessment in the Tox21 HCT-116 p53 Agonism Beta-lactamase Assay, Phase 4 (AID 2283597);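 further: hits lower the luminescence signal meaning cytotoxicity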
In short: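 We seeded HCT116 p53 reporter cells at 4000/well and waited 5 h. We then added compounds in DMSO at a 217-fold dilution and incubated for 16 h. Viability was read as CellTiter-Glo luminescence after 30 min at RT.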

[5] = TOX21_p53_BLA_p5_viability: Viability Assessment in the Tox21 HCT-116 p53 Agonism Beta-lactamase Assay, Phase 5 (AID 2283600)
In short: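 Compounds, pinned from DMSO at 217-fold dilution, were left on the cells for 16 h. The viability endpoint was ATP content measured by CellTiter-Glo luminescence, where falling signal reflects cytotoxicity.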

[6] = biological target: Cellular tumor antigen p53 (Homo sapiens) (UniProt P04637); assay: TOX21_p53_BLA_p4_ratio: Tox21 HCT-116 p53 Agonism Beta-lactamase Assay, Ratio, Phase 4 (AID 2283601)
In short: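 HCT-116 p53 beta-lactamase reporter cells (4000/well) preincubated 5 h, then compound (217-fold dilution of DMSO stock) for 16 h at 37C. CCF4-AM substrate added 2 h at room temperature; 460/530 nm emission ratio fitted upward versus DMSO.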

[7] = biological target: Cellular tumor antigen p53 (Homo sapiens) (UniProt P04637); assay: TOX21_p53_BLA_p5_ratio: Tox21 HCT-116 p53 Agonism Beta-lactamase Assay, Ratio, Phase 5 (AID 2283599)
In short: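 HCT-116 p53-bla cells (4000/well) plated 5 h, dosed with compound (217-fold DMSO dilution) for 16 h at 37 C; CCF4-AM substrate 2 h at room temperature. Activity is the 460/530 nm emission ratio (405 nm excitation), fitted in gain-of-signal direction versus DMSO.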

[8] = CCTE_Harrill_HTTr_Viability_MCF7: CCTE's 6-hour Cell Viability Assessment for the High-Throughput Transcriptomics (HTTr) Platform, in MCF-7 cells cultured in DMEM + 10% fetal bovine serum, Harrill Lab (AID 2284010; active means hit-call score of the fitted dose curve at least 0.9, where 1 is the maximum; inactive means score below 0.9)
In short: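 Cells were dosed with chemicals in an eight-point dilution series, imaged 6 hours later for propidium iodide uptake, and the endpoint was analyzed by bidirectional fitting against DMSO as negative control.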

[9] = CCTE_Harrill_HTTr_Apoptosis_MCF7: CCTE's 6-hour Apoptosis Assessment for the High-Throughput Transcriptomics (HTTr) Platform, in MCF-7 cells cultured in DMEM + 10% fetal bovine serum, Harrill Lab (AID 2284011; active means hit-call score of the fitted dose curve at least 0.9, where 1 is the maximum; inactive means score below 0.9)
In short: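 Read-out: CellEvent Caspase 3/7 Green signal by high content imaging, gain-of-signal indicating apoptosis. MCF-7 cells, DMEM + 10% FBS, eight-point dilution series, 6 h exposure. Curves fitted bidirectionally relative to DMSO negative control.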

[10] = CCTE_Harrill_HTTr_CellCount_MCF7: CCTE's Cell Proliferation Assessment for the High-Throughput Transcriptomics (HTTr) Platform, Harrill Lab (AID 2284012);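 further: count of Hoechst-stained nuclei per well by high-content imaging in MCF-7 cells; cells exposed to compound for six hours; intended direction is loss of nuclei count meaning fewer cells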
In short: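 Chemicals in eight-point dilution series are added to MCF-7 cells for six hours, nuclei are stained with Hoechst and imaged, and per-well nuclei counts are fitted in both directions relative to DMSO controls.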

Measured: AC50

Sequence of Cellular tumor antigen p53 (Homo sapiens) (P04637 whole entry, looked up): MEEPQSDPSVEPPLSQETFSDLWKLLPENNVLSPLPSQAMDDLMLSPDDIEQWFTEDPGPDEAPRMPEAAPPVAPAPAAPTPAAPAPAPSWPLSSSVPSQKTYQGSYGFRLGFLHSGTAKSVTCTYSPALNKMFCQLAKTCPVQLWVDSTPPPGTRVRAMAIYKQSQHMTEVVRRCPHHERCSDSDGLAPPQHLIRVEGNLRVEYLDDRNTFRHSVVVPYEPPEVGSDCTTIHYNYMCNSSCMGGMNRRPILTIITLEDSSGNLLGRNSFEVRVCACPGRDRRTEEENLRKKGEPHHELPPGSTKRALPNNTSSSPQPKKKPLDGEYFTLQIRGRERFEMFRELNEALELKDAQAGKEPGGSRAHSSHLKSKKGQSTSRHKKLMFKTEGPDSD

O=C(CCCN1CCC(C(=O)c2ccc(F)cc2)CC1)c1ccc(F)cc1
inactive: [1] | [2] | [3] | [4] | [5]

CC(C(O)c1ccccc1)N(C)CCOC(c1ccccc1)c1ccccc1 (configuration not stated)
inactive: [1] | [2] | [3] | [5]
active: [4] 42.2 µM

CCC(=O)c1ccc2c(c1)N(CCCN1CCN(CCO)CC1)c1ccccc1S2
active: [4] 33.3 µM
inactive: [1] | [2] | [3] | [5] | [6]

CCOC(=O)[C@H](CCc1ccccc1)N[C@@H](C)C(=O)N1CCC[C@H]1C(=O)O
inactive: [1] | [2] | [3] | [4] | [5]

O=C1OC2(c3ccc(O)cc3Oc3cc(O)ccc32)c2ccc(N=C=S)cc21
inactive: [1] | [2] | [3] | [4] | [5] | [6]

CCOC(=O)n1ccn(C)c1=S
inactive: all assays above

CN(C(=O)CO)c1c(I)c(C(=O)NCC(O)CO)c(I)c(C(=O)NCC(O)CO)c1I (configuration not stated)
inactive: [1] | [2] | [3] | [4] | [5] | [6]

O=[N+]([O-])c1ccc(CCO)cc1
inactive: [1] | [2] | [3] | [4] | [7] | [6]

CNCC(O)c1ccc(OC(=O)C(C)(C)C)c(OC(=O)C(C)(C)C)c1 (configuration not stated)
inactive: [1] | [2] | [3] | [4] | [5] | [6]

CCOC(=O)[C@H](CCc1ccccc1)N[C@@H](C)C(=O)N(CC(=O)O)C1Cc2ccccc2C1
inactive: [1] | [2] | [3] | [5] | [6]
active: [4] 7.13 µM

CCCCCCCCCOC(=O)c1ccccc1C(=O)OCCCCCCCCC
inactive: [1] | [2] | [3] | [4] | [7] | [6]

C=C(C)C(=O)OCCCCCCCCCCCCC
inactive: [1] | [2] | [3] | [4] | [5] | [6]

O=Cc1ccc([N+](=O)[O-])cc1
inactive: [1] | [2] | [3] | [4] | [7] | [6]

Cc1ccsc1/C=C/C1=NCCCN1C
inactive: [1] | [2] | [3] | [4] | [7] | [6]

CCCc1cc(C(N)=S)ccn1
inactive: [1] | [2] | [3] | [4] | [5]

CC(C)(Oc1ccc(C2CCCc3ccccc32)cc1)C(=O)O (configuration not stated)
inactive: [1] | [2] | [3] | [4] | [5]

CC[C@H]1OC(=O)[C@H](C)[C@@H](O[C@H]2C[C@@](C)(OC)[C@@H](O)[C@H](C)O2)[C@H](C)[C@@H](O[C@@H]2O[C@H](C)C[C@H](N(C)C)[C@H]2O)[C@](C)(O)C[C@@H](C)CN(C)[C@H](C)[C@@H](O)[C@]1(C)O
inactive: [1] | [2] | [3] | [4] | [5] | [6]

O=C(O)c1ccc2cc(O)ccc2c1
inactive: [1] | [2] | [3] | [4] | [7] | [6]

CC(C)CCCCCCN
inactive: [1] | [2] | [3] | [4] | [5]

CCN1CCC[C@H]1CNC(=O)c1cc(S(N)(=O)=O)ccc1OC
inactive: [1] | [2] | [3] | [4] | [5] | [6]

O=C(Nc1ccccc1)Nc1ccccc1
inactive: [1] | [2] | [3] | [4] | [5]

CNCCC=C1c2ccccc2CCc2ccccc21
inactive: [1] | [2] | [3] | [5] | [6]
active: [4] 35.8 µM

C=C(C)C1CCC(C)(O)CC1 (configuration not stated)
not listed: [4]
inactive: all other assays above

O=C(O)c1ccccc1S
inactive: [1] | [2] | [3] | [7]

C[N+](C)(C)CCOC(N)=O
inactive: [1] | [2] | [3] | [7] | [5] | [6]

CC12CCC(C(=O)C1=O)C2(C)C (configuration not stated)
inactive: [1] | [2] | [3] | [7] | [5]

CCCOCCOCCO
inactive: [1] | [2] | [3] | [7] | [6]

CC(C)Cc1ccc([C@@H](C)C(=O)NS(C)(=O)=O)cc1
inactive: [1] | [2] | [3] | [7] | [5]

CO/N=C(\C(=O)N[C@@H]1C(=O)N2C(C(=O)OCOC(=O)C(C)(C)C)=C(/C=C\c3scnc3C)CS[C@H]12)c1csc(N)n1
inactive: [1] | [2] | [3] | [7] | [6]

O=C(OCCO)c1ccccc1O
inactive: [1] | [2] | [3] | [4] | [6]

CCC(=O)C=CC1C(C)=CCCC1(C)C (configuration not stated)
inactive: [1] | [2] | [3] | [7] | [5]

CO[Si](OC)(OC)OC
inactive: [1] | [2] | [3] | [7]
